This is a sample that favours compounds with a hit; in the whole collection about 1.6% have one here.
KCNQ2 block = inhibitors of rat KCNQ2 potassium channel. CHO-K1 KCNQ2, FluxOR thallium flux, 20 min; active compounds read low. B-score at 10 µM. 310,000 compounds, 1.1% hits;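 active = fluorescence ratio B-score at most minus 3 library SDs, with starting brightness B-score within 2 library SDs, cut at about -5.5 in these data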
Target sequence (O88943 whole entry, looked up): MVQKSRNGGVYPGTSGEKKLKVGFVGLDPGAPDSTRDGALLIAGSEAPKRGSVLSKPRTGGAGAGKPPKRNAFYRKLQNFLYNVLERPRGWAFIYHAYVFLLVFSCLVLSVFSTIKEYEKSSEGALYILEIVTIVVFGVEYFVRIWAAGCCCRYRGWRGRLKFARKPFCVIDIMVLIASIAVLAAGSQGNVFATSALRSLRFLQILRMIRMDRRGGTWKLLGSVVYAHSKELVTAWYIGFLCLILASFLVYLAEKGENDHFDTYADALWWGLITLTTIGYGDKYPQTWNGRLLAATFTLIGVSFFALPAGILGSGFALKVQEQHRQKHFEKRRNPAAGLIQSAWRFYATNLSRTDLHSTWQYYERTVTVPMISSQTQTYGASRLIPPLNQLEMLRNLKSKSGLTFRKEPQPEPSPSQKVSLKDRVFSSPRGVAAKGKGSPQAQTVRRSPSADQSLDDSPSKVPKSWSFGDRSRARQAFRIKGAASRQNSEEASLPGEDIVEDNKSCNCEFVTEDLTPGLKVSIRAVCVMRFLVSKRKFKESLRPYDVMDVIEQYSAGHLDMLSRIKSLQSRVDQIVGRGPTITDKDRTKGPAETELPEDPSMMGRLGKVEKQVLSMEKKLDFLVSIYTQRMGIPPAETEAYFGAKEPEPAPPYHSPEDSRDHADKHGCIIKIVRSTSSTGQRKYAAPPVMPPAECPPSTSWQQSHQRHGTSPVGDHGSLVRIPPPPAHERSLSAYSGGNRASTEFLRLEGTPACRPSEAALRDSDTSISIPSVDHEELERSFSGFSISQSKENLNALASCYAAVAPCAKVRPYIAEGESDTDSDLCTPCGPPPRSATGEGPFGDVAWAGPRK
KCNQ2 enhance = potentiators of rat KCNQ2 potassium channel | O88943 | CHO-K1 KCNQ2, FluxOR thallium flux fluorescence; active compounds read high | B-score at 10 µM | 310,000 compounds, 0.54% hits | AID 2239;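 active = fluorescence ratio B-score at least 3 SD of library B-scores, with initial fluorescence B-score within 3 of them, cut at about 5.3 in these data; same plate scores as AID 2156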;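 note: B-score of peak minus minimum over baseline fluorescence ratio after K+ and Tl+ stimulus; positive B-score means potentiation of KCNQ2 with more thallium influx and brighter signal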
Numbers without * were called inactive; i = inactive; nt = no result given.

SMILES	KCNQ2 block	KCNQ2 enhance
CC(C)(C)C(=O)Nc1ccc(NC(=O)c2ccco2)nc1	i	nt
CCN(C(=O)C(C)N1C(=O)/C(=C/c2cccs2)SC1=S)C1CCS(=O)(=O)C1 (centres undefined)	i	nt
CC(C)C(=O)c1cc2c(cc1NC(=O)c1cccs1)OCCO2	i	nt
O=C(COC(=O)c1oc2ccccc2c1CSc1ccc(Cl)cc1)NC1CCCC1	-6.43*	-6.43
Cc1ccccc1-c1cc(C(=O)N2CCCC2)c2ccccc2n1	i	0.36
CCCCc1ccc(NC(=O)CC(C)(C)C)cc1	i	14*
O=C(CSc1nnc(-c2ccccc2)n1C1CCCCC1)Nc1ccc(S(=O)(=O)Nc2ccccn2)cc1	i	0.93
Cc1nn(-c2ccccc2)c2c1C(c1ccc(Cl)cc1)N(c1ccccc1)C(=O)N2 (centres undefined)	-7.57*	-7.57
CCNC(=O)CSc1nnc(C2CC2)n1-c1ccccc1	i	nt
O=C(O)c1cc(NC(=O)c2ccc(Cl)c([N+](=O)[O-])c2)cc(C(=O)O)c1	i	0.26
O=C(CSc1nnc(C2CCCCC2)n1-c1ccccc1)NCc1ccco1	-5.57*	-5.57
Cc1c(Cl)cccc1NC(=O)Cn1cccc1	i	nt
CCOC(=O)C1CCCN(S(=O)(=O)c2ccc(S(=O)(=O)N3CCCC3)cc2)C1 (centres undefined)	i	1.12
COc1ccccc1N1CCN(C(=O)C(Sc2ccccc2)c2ccccc2)CC1 (centres undefined)	-5.74*	-5.74
CC1Cc2ccccc2N1C(=S)NC(=O)c1ccc(Cl)cc1Cl (centres undefined)	i	21.1*
CC(=O)Nc1ccc(SCC(=O)N(CCC#N)c2ccc(C)cc2)cc1	i	nt
COC(=O)c1cc2nc(-c3ccccc3)cc(C)n2n1	i	1.56
O=C(OCC(=O)N1CCN(C(=O)c2ccco2)CC1)c1cc(-c2ccccc2)nc2ccccc12	i	nt
CC(=O)Nc1cc2c(cc1NC(=O)Cn1nc(-c3ccccc3F)ccc1=O)OCCO2	i	nt
COc1ccc(-c2noc(N3CCCC(C(=O)Nc4cc(F)ccc4F)C3)n2)cc1 (centres undefined)	i	0.44
Cc1cc(C)c(S(=O)(=O)N2CCN(C(=O)C(C)Cn3nc(C)nc3C)CC2)c(C)c1 (centres undefined)	i	nt
CCOC(=O)c1c(NC(=O)c2ccco2)sc2c1CCCCC2	i	2.35
O=c1c2ccccc2c(C=NCCCN2CCOCC2)c(O)n1Cc1ccc2c(c1)OCO2	i	0.1
CC1CC(C)CN(C(=O)C(Cc2ccccc2)n2cccc2)C1 (centres undefined)	-6.45*	-6.45
CN1CCN(C(=O)c2ccc3c(c2)N(Cc2ccccc2)CCS3)CC1	i	0.38
SMILES	KCNQ2 block	KCNQ2 enhance
O=C1CCCN1C(=O)CCC(=O)N1CCCC1=O	i	nt
CC(=O)Nc1cccc(-c2nc3ccccc3[nH]2)c1	i	1.59
Cc1cc(C)cc(Oc2nn[nH]n2)c1	i	0.88
O=C(Nn1c(SCc2ccccc2F)nc2ccsc2c1=O)c1ccccc1	-6.36*	-6.36
Cc1nn(C)c(Oc2cccc(Cl)c2)c1C#N	i	nt
CC(=O)Nc1ccc(S(=O)(=O)N2CCN(S(=O)(=O)N3CCOCC3)CC2)cc1	i	nt
COc1ccc(C(=S)N2CCOCC2)cc1OS(=O)(=O)c1ccccc1[N+](=O)[O-]	-6.72*	-6.72
Cc1ccccc1NC1=C(Cl)C(=O)OC1OC(C)C (centres undefined)	i	nt
Cc1cc(OCc2cc(C(=O)N(C)CCOc3ccccc3)no2)cc(C)c1Cl	-5.66*	-5.66
Cn1cc(C(C[N+](=O)[O-])c2ccccc2)c2ccccc21 (centres undefined)	i	nt
O=C(NC(=S)NCc1cccnc1)c1cc2ccccc2o1	i	0.85
CCCCc1ncc(CN2CCC(CC3CCCCO3)(C(=O)OCC)CC2)[nH]1 (centres undefined)	i	0.83
CC(NC(=O)CCCCCN1C(=O)c2ccccc2C1=O)c1ccc2c(c1)CCCC2 (centres undefined)	i	4.25
CCOc1ccc(OCC)c(NC(=O)CN2CCN(c3cc(C)ccc3C)CC2)c1	-5.63*	-5.63
CC(/C=C/c1ccccc1)=N/NC(=O)C(O)c1ccccc1 (centres undefined)	i	nt
Clc1ccccc1Cc1noc(CN2CCN(c3cnccn3)CC2)n1	i	nt
CC(C)CN(/C=N/c1sc2c(c1C#N)CCCCC2)CC(C)C	-6.23*	-6.23
Cn1c(NC(=O)c2cc(-c3ccc4c(c3)OCO4)nc3ccccc23)cc(=O)n(C)c1=O	i	nt
C=CCNC(=O)c1cc2c(=O)n3cccc(C)c3nc2s1	i	0.06
Cc1cc(Br)ccc1OCC(=O)N(Cc1nc(-c2ccccc2)no1)C(C)C	-5.95*	-5.95
Cc1ccc(NC(=O)c2ccccc2OCC(=O)c2ccccc2)cc1	i	nt
CC(C)(C)c1nc2ccccc2c2nnc(SCC(=O)NCc3ccco3)n12	-6.47*	-6.47
CCN(c1ccccc1)S(=O)(=O)c1cc(C(=O)Nc2cccc(Cl)c2)ccc1F	-8.11*	-8.11
O=C(NNC(=S)Nc1ccc(F)cc1)C1CC1c1ccc(Cl)cc1 (centres undefined)	i	1.66
CC(OC(=O)c1cc2sccc2n1C)C(=O)NCC1CCCO1 (centres undefined)	i	0.12
SMILES	KCNQ2 block	KCNQ2 enhance
N#Cc1ccc(CSc2nnc(COc3ccccc3)n2-c2ccccc2)cc1	-5.61*	-5.61
COc1cccc(C2C=C(c3ccc(Br)s3)Nc3ncnn32)c1OC (centres undefined)	-6.6*	-6.6
COc1cc(OC)c(N(C)S(=O)(=O)c2cccc(C(=O)OCC(=O)c3c[nH]c4ccccc34)c2)cc1Cl	i	6.3*
CCCCNc1ccc(C(=O)O)cc1	i	nt
COc1ccc(C(=O)O/N=C2\C(=O)N(C)c3ccccc32)cc1	i	nt
O=C(Cn1ncc2c(=O)oc3ccccc3c21)N1CCc2ccccc2C1	i	1.51
COc1ccc(OCCNC2CCCC2)cc1	i	1.11
CC(C)CSC1=NSC2=NC(=O)/C(=C\c3cccs3)C(=N)N12	i	7.36*
COc1ccc(-n2nc3c(c2NC(=O)c2cc4ccccc4o2)CS(=O)(=O)C3)cc1	i	nt
N/C(Cc1ccc(Cl)cc1Cl)=N\OC(=O)c1ccccc1	i	4.11
COc1ccccc1OCCNc1cc(N2CCCCC2)ccc1[N+](=O)[O-]	i	nt
CN(Cc1ccccc1)C(NC(=O)c1ccco1)C(Cl)(Cl)Cl (centres undefined)	i	0.56
CCOc1cc2c(cc1OC)C(c1cccc([N+](=O)[O-])c1)NCC2 (centres undefined)	i	0.19
COc1ccc(C2Nc3ccccc3C(=O)N2Cc2ccco2)cc1COc1ccc([N+](=O)[O-])cc1 (centres undefined)	-6.79*	-6.79
CCC(CC)C(=O)N1CCN(c2ccccc2)CC1	i	nt
COc1ccc(C(C(=O)NC2CCCC2)N(C(=O)c2snc(C(N)=O)c2N)C2CCCC2)cc1OC (centres undefined)	i	nt
CCCc1cc(C(=O)NC2CCCCC2)no1	i	1.14
Cc1ccc(NCc2nc3ccccc3n2C)c(C)c1	-6.62*	-6.62
O=C(NCC(c1ccco1)N1CCc2ccccc2C1)c1ccc([N+](=O)[O-])cc1 (centres undefined)	i	nt
COC(=O)c1cc(=O)n(Cc2ccco2)c(=Nc2ccc(F)cc2)s1	-5.95*	-5.95
